Data published in PubChem BioAssay (Tox21).
A number with no mark means an inactive call. Results filed as inconclusive are left out. Where a call stands in place of a potency, no number is given. Calls of active or inactive are those of the source. Unless noted, calls come from the whole dose curve; as a rule, active = well fitted curve in the direction sought with a large enough effect in the repeat runs; inconclusive = weak or mixed curves; inactive = no such curve, though single readings can be large; an effect the other way counts as inactive or inconclusive.

Columns and labels:
[1] = qHTS assay to identify small molecule agonists of the hypoxia (HIF-1) signaling pathway - cell viability counter screen (AID 1224844; calls by dose curve; note: nearly all actives have a fitted effect of over 50% in size)
Method in brief: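 HRE-bla ME-180 cells in medium with 0.5% dialyzed FBS were preincubated 5 hrs at 37C, exposed to compounds for 17 hrs, then viability was read as CellTiter-Glo luminescence after 30 min at room temperature, in the reporter wells.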

[2] = qHTS assay to identify small molecule agonists of H2AX (AID 1224845; active = well fitted activation curve with a large enough effect in the signal ratio in the repeat runs, not every such curve was filed as active; the % refers to the signal ratio)
Method in brief: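 Phospho-H2AX Ser139 measured by HTRF (ex 320 nm; em 665 and 620 nm) after 24 hr antibody incubation. Compounds, 15 concentrations, 0.76% DMSO, were applied to CHO-K1 cells for 3hr at 37C before lysis.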

[3] = qHTS assay to identify small molecule agonists of H2AX - cell viability counter screen (AID 1224847; calls by dose curve;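 note: wild-type CHO-K1 cells; top concentration of the series differs between compounds; nearly all actives have a fitted effect of over 30% in size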)
Method in brief: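 For this counter screen, overnight-attached CHO-K1 cells received test compounds (15 concentrations, 0.76% DMSO final); 3 hr later at 37C, CellTiter-Glo reagent was added and luminescence recorded after 30 min at room temperature.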

[4] = qHTS assay to identify small molecule antagonists of the estrogen related receptor (ERR) signaling pathway from Tox21 library (AID 1224848); note: nearly all actives have a fitted effect of over 50% in size; note: potency is the fitted concentration of half-maximal effect
Method in brief: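 Reading was by luminescence 30 min after ONE-Glo addition. Before that, ERR cells at 2,000 per well had rested 6 h at 37 C/5% CO2 and then received pin-tooled compounds in DMSO for 18 h at 37 C.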

[5] = qHTS assay to identify small molecule agonists of the estrogen related receptor (ERR) signaling pathway from Tox21 library (AID 1224849; calls by dose curve; note: nearly all actives have a fitted effect of over 15% in size); details: ERR reporter cell line, ONE-Glo luciferase, 18 h; at 92.4 µM (top of the series) unless noted
Method in brief: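 ERR reporter cell line (NTP) seeded, rested 6 h at 37 C/5% CO2, then pinned with Tox21 compounds in DMSO. After 18 h at 37 C, ONE-Glo luciferase luminescence was read following 30 min at room temperature.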

[6] = qHTS RealTime-Glo MT Cell Viability Assay in HepG2 cells - 24 hour (AID 1224867); note: nearly all actives have a fitted effect of over 50% in size
Method in brief: (§1)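 Viability was tracked continuously by NanoLuc luminescence from prosubstrate reduced by living HepG2 cells, at successive time points over 40 h of compound exposure. Cells with reagent were preincubated 5 h at 37 °C before compound addition.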

[7] = qHTS RealTime-Glo MT Cell Viability Assay in HEK293 cells - 32 hour (AID 1224868); note: top concentration of the series differs between compounds; nearly all actives have a fitted effect of over 50% in size
Method in brief: (§2)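 Viability tracked continuously by luminescence as live cells reduce a prosubstrate for NanoLuc; HEK293 cells preincubated 5 h, compound-treated at 37 C, and read at 0, 8, 16, 24, 32 and 40 h.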

[8] = A CellTox Green Cytotoxicity Assay to monitor cytotoxicity in HEK293 cells - 0 hour (AID 1224869); note: nearly all actives have a fitted effect of over 50% in size
Method in brief: (§3)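 HEK293 cells premixed with CellTox Green dye were seeded at 600 cells/well and left 5 h at 37 C/5% CO2 before pin transfer of 23 nL compound in DMSO. Fluorescence from dye bound to dead-cell DNA was read during 40 h treatment.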

[9] = qHTS RealTime-Glo MT Cell Viability Assay in HepG2 cells - 40 hour (AID 1224870); note: nearly all actives have a fitted effect of over 50% in size
Method in brief: (§4)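 Real-time viability: cells seeded at 600 per well together with NanoLuc and cell-permeant prosubstrate, compounds added after 5 h incubation. Luminescence tracked at 0, 8, 16, 24, 32 and 40 h of exposure.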

[10] = A CellTox Green Cytotoxicity Assay to monitor cytotoxicity in HEK293 cells - 40 hour (AID 1224871); note: nearly all actives have a fitted effect of over 45% in size; note: potency is the fitted concentration of half-maximal effect
Method in brief: as §3

[11] = qHTS RealTime-Glo MT Cell Viability Assay in HEK293 cells - 16 hour (AID 1224872)
Method in brief: as §2

[12] = qHTS RealTime-Glo MT Cell Viability Assay in HepG2 cells - 8 hour (AID 1224873); note: nearly all actives have a fitted effect of over 55% in size
Method in brief: as §4

[13] = qHTS RealTime-Glo MT Cell Viability Assay in HEK293 cells - 40 hour (AID 1224874); details: RealTime-Glo luminescence; max response: stronger effect = lower value; note: nearly all actives have a fitted effect of over 50% in size
Method in brief: (§5)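 HEK293 cells mixed with RealTime-Glo reagents (NanoLuc plus cell-permeant prosubstrate) at 600 cells/well, preincubated 5 h at 37 C/5% CO2, then given 23 nL compound in DMSO. Nonlytic luminescence from viable cells was read at 0, 8, 16, 24, 32 and 40 h.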

[14] = A CellTox Green Cytotoxicity Assay to monitor cytotoxicity in HEK293 cells - 24 hour (AID 1224875); note: nearly all actives have a fitted effect of over 45% in size
Method in brief: as §3

[15] = A CellTox Green Cytotoxicity Assay to monitor cytotoxicity in HepG2 cells - 24 hour (AID 1224878); note: nearly all actives have a fitted effect of over 45% in size
Method in brief: (§6)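 HepG2 cells were seeded together with the CellTox Green dye at 600 cells/well, left 5 h at 37 C/5% CO2, then given compounds in DMSO. Fluorescence from dye bound to dead-cell DNA was read repeatedly over 40 h of treatment at 37 C.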

[16] = A CellTox Green Cytotoxicity Assay to monitor cytotoxicity in HepG2 cells - 40 hour (AID 1224879); note: nearly all actives have a fitted effect of over 40% in size; note: potency is the fitted concentration of half-maximal effect
Method in brief: as §6

[17] = qHTS RealTime-Glo MT Cell Viability Assay in HEK293 cells - 0 hour (AID 1224880); note: top concentration of the series differs between compounds; nearly all actives have a fitted effect of over 45% in size
Method in brief: as §5

[18] = qHTS assay to identify small molecule agonists of the hypoxia (HIF-1) signaling pathway (AID 1224846; active = well fitted activation curve with a large enough effect in the signal ratio in the repeat runs, not every such curve was filed as active; the % refers to the signal ratio)
Method in brief: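 HRE-bla ME-180 cells (beta-lactamase reporter under hypoxia response element) were plated at 2,000 cells/well in medium with 0.5% dialyzed FBS, rested 5 hrs, then given compounds in DMSO for 17 hrs at 37C, 5% CO2. Reporter induction was read with CCF4-AM FRET substrate.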

[19] = qHTS RealTime-Glo MT Cell Viability Assay in HepG2 cells - 32 hour (AID 1224877); note: nearly all actives have a fitted effect of over 55% in size
Method in brief: as §1

[20] = A CellTox Green Cytotoxicity Assay to monitor cytotoxicity in HepG2 cells - 16 hour (AID 1224876); note: nearly all actives have a fitted effect of over 45% in size
Method in brief: as §6

Structure (SMILES) | Potency [1] | Potency [2] | Potency [3] | Potency [4] | activity change, positive = activation [5] | Potency [6] | Potency [7] | Potency [8] | Potency [9] | Potency [10] | Potency [11] | Potency [12] | max response [13] | Potency [14] | Potency [15] | Potency [16] | Potency [17] | Potency [18] | Potency [19] | Potency [20]
CCN(CC)CCNC(=O)c1cc(Br)c(N)cc1OC | inactive | inactive | inactive | inactive | 3.9% [at 42.5 µM] | inactive | inactive | inactive | inactive | inactive | inactive | inactive | 10.1% | inactive | inactive | inactive | inactive |  |  | 
c1ccc(C(O[C@H]2CCCN(CCc3ccc4c(c3)OCO4)C2)c2ccccc2)cc1 | inactive | inactive |  |  |  | inactive |  | inactive | inactive | inactive |  | inactive | -24.8% | inactive |  |  | inactive | inactive | inactive | 
CC1=CCCC(C)(C)C12CCC(C)O2 (stereo not drawn) | inactive | inactive | inactive |  |  |  |  | inactive | inactive | inactive | inactive |  | -12.5% | inactive | inactive | inactive | inactive | inactive | inactive | inactive
CN(C)CCN(Cc1ccc(Cl)cc1)c1ccccn1 | inactive | inactive |  |  |  | inactive | inactive | inactive | inactive | inactive | inactive | inactive | -11% | inactive | inactive | inactive | inactive | inactive | inactive | 
CCCC(=O)Nc1ccc(O)c(C(C)=O)c1 | inactive | inactive |  |  |  | inactive | inactive | inactive | inactive | inactive | inactive |  | -1.71% | inactive | inactive | inactive | inactive | inactive | inactive | inactive
O=[N+]([O-])c1ccc(NCCO)c(OCCO)c1 | inactive | inactive | inactive | inactive | -14.5% | inactive | inactive | inactive | inactive | inactive | inactive | inactive | -13.3% | inactive | inactive | inactive | inactive |  | inactive | inactive
CC1CCC(=O)C1=O (stereo not drawn) | inactive | inactive |  |  |  | inactive | inactive | inactive | inactive | inactive | inactive | inactive | 3.01% | inactive | inactive | inactive | inactive | inactive | inactive | inactive
CN1C[C@H]2c3ccccc3Oc3ccc(Cl)cc3[C@@H]2C1 | inactive | inactive | inactive | inactive | -3.7% [at 42.5 µM] | inactive |  | inactive | inactive | inactive | inactive | inactive | -21.8% | inactive |  | 26.8 µM (active) |  |  | inactive | 
C=C(C)C(=O)OCCO | inactive | inactive | inactive |  |  |  | inactive |  | inactive | inactive | inactive | inactive | 3.51% | inactive | inactive | inactive | inactive | inactive |  | inactive
Nc1cccc(S(=O)(=O)c2cccc(N)c2)c1 | inactive | inactive |  | inactive | 0.747% | inactive | inactive | inactive | inactive | inactive | inactive | inactive | -13.5% | inactive | inactive | inactive | inactive | inactive | inactive | inactive
O=C(O)c1nc(Cl)c(Cl)c(Cl)c1Cl | inactive | inactive |  | inactive | 0.56% | inactive |  | inactive | inactive | inactive | inactive | inactive |  | inactive | inactive | inactive | inactive | inactive |  | inactive
CCOC(=O)COC(=O)c1cc(Oc2ccc(C(F)(F)F)cc2Cl)ccc1[N+](=O)[O-] | inactive | inactive |  |  |  | inactive |  | inactive | inactive |  |  |  |  | inactive |  | inactive | inactive | inactive | inactive | inactive
C=CCOc1ccccc1OCC(O)CNC(C)C (stereo not drawn) | inactive | inactive | inactive | inactive | 4.2% [at 42.5 µM] | inactive | inactive | inactive | inactive | inactive | inactive |  | 4.45% | inactive | inactive | inactive | inactive |  | inactive | inactive
CCCCC(CC)CN1C(=O)C2C3C=CC(C3)C2C1=O (stereo not drawn) | inactive | inactive |  | 54.5 µM (active) | -33.1% | inactive |  | inactive | inactive | 30.9 µM (active) |  | inactive |  |  | inactive | inactive | inactive | inactive | inactive | 
CN(Cc1ccc(C(C)(C)C)cc1)Cc1cccc2ccccc12 | inactive | inactive |  |  |  | inactive | inactive | inactive | inactive |  | inactive | inactive | -22.5% |  | inactive | inactive | inactive | inactive | inactive | 
CCOC(=O)c1cccnc1 | inactive | inactive |  |  |  | inactive | inactive | inactive | inactive | inactive | inactive |  | 1.88% | inactive |  | inactive | inactive | inactive | inactive | 
